# In all, about 1,400 sequences were measured (“thermal melting temperature (Tm) of peptide-HLA complex”: median about 60, lowest 2% from about 45 on). The full list was thinned out, with the lowest values kept by preference.
# Target: HLA-B*07:02
# Experiment: thermal melting temperature (Tm) of peptide-HLA complex; higher = more thermostable pHLA complex
# Settings: C1R-B*07:02
# 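Further: lysates heated 10 min at 37–73 °C, complexes pulled down with pan-HLA I antibody, peptide signal by DIA-MS relative to 37 °C, Tm where half the complex is unfolded.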
row,Sequence,thermal melting temperature
1,RPADSMLNVL,62 °C
2,LPTSPGPAL,40.6 °C
3,LPHSATVTL,60.7 °C
4,SPAFSTRVL,60.3 °C
5,TPQGFRSTL,60 °C
6,TPQQGAQTSL,40.5 °C
7,LPRTVTQLV,45.6 °C
8,APAPPTTTTI,61 °C
9,FPRSVVEFL,62 °C
10,IPRGADNLVAI,61.8 °C
11,LPRTPSYSI,62.1 °C
12,YPRAQLEVSAL,61.5 °C
13,APRGTGIVSA,57.4 °C
14,KPINVRVTTM,56 °C
15,AVILRALSL,61.1 °C
16,SPRDPVLTL,64.4 °C
17,RPFFPLTATL,49.6 °C
18,APSGGRLLSA,60.1 °C
19,TPMPKDVRQSL,44.5 °C

row,Sequence,thermal melting temperature
1,SPLPSPSAM,63.8 °C
2,RPRPGNILLQL,55.6 °C
3,APRWLEEEAAL,62.7 °C
4,RPALPSTQQL,57.6 °C
5,RPQLKGVVL,61.1 °C
6,LPSPSPRISL,60.6 °C
7,YPNERFELL,63.1 °C
8,RPDYRNITF,61.7 °C
9,VPQVKASAL,59 °C
10,QPRSPGPDYSL,57.7 °C
11,SPLVSRLTLY,41.1 °C
12,NPMVTGTSV,56.3 °C
13,GSISRIYL,41.4 °C
14,APYSRPKQL,61.5 °C
15,FIRNRTLQL,61.5 °C
16,NPRNFSDNQL,53 °C
17,APSDLRTIQTF,62.8 °C
18,LPKDQGITL,61.7 °C
19,LPHEVDKSEL,44.8 °C

row,Sequence,thermal melting temperature
1,HPISNNNSL,41.6 °C
2,LPNGRDTPAL,59.2 °C
3,LPRQPPMSL,66.1 °C
4,VPNAGRGLV,58.5 °C
5,SPASFLRSL,40.6 °C
6,VPRPPSLLATL,62.9 °C
7,SPGPSRPGL,56.1 °C
8,RPKALTQVL,61 °C
9,QPRDPSSTL,43.5 °C
10,LPGISREAL,41.3 °C
11,KPHIGLTEL,60.7 °C
12,SPNLRLLDL,63.4 °C
13,MPKLRVLEL,57.1 °C
14,YPRMQVTVF,61.9 °C
15,RPAGPVAVGI,43.3 °C
16,SPYPGLRLI,61.8 °C
17,YLRDTLLAL,53.6 °C
18,SPASRSISL,61 °C
